Here are results for ten compounds from PMC5540273 (PLoS ONE, 2017).

One test relates to DAPK1. Conditions: concentration: 1 μM, replicates: in singlicate, n = 1.
A further test has as its system DAPK2. The settings on record: concentration: 1 μM, replicates: in singlicate, n = 1.
For another test, the system named is DAPK3. Conditions: concentration: 1 μM, replicates: in singlicate, n = 1.
Another test has as its system T1, DCAMKL1.
T1 construct: gene DCLK1
The settings on record: concentration: 1 μM, replicates: in singlicate, n = 1.

The next test relates to T2, DCAMKL2.
T2 construct: gene DCLK2
The settings on record: concentration: 1 μM, replicates: in singlicate; n = 1.

The subject of the next test is T3, DCAMKL3.
T3 construct: gene DCLK3
The settings on record: concentration: 1 μM, replicates: in singlicate, n = 1.

In a further test the test system is DDR1. The settings on record: concentration: 1 μM, replicates: in singlicate, n = 1.
The next test has as its system DDR2. Conditions: concentration: 1 μM, replicates: in singlicate, n = 1.
For the next test, the system named is T4, DLK.
T4 construct: gene MAP3K12
Conditions: concentration: 1 μM, replicates: in singlicate, n = 1.

The test system of the next test is T5, DMPK2.
T5 construct: gene CDC42BPG
The settings on record: concentration: 1 μM, replicates: in singlicate, n = 1.

In the next test the test system is DMPK. Conditions: concentration: 1 μM, replicates: in singlicate, n = 1.
In a further test the test system is T6, DRAK1.
T6 construct: gene STK17A
Conditions: concentration: 1 μM, replicates: in singlicate, n = 1.

The next test concerns T7, DRAK2.
T7 construct: gene STK17B
Conditions: concentration: 1 μM, replicates: in singlicate; n = 1.

Another test relates to DYRK1A. The settings on record: concentration: 1 μM, replicates: in singlicate; n = 1.
In another test the test system is DYRK1B. The settings on record: concentration: 1 μM, replicates: in singlicate, n = 1.
A further test concerns DYRK2. The settings on record: concentration: 1 μM, replicates: in singlicate, n = 1.
Another test concerns EGFR. The settings on record: concentration: 1 μM, replicates: in singlicate, n = 1.
For a further test, the system named is EIF2AK1. The settings on record: concentration: 1 μM, replicates: in singlicate; n = 1.
In the next test the test system is EPHA1. Conditions: concentration: 1 μM, replicates: in singlicate, n = 1.
Another test relates to EPHA2. Conditions: concentration: 1 μM, replicates: in singlicate, n = 1.

Where “and” joins values, the source holds several entries; their conditions need not be identical. Identical values can stand only once. Like-named read-outs stand apart in the source and are kept apart here.
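Further: KINOMEscan kinase panel screen.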

For the compound `CN1c2ccc(CNc3ccc(F)cc3)cc2-c2c(cnn2C)S1(=O)=O`, the “%Inh” value with DAPK1 is 11%; in the test on DAPK2, 0%; in the test on DAPK3 it was 0%; with DCAMKL1 it was 14%; with DCAMKL2, 0%; with DCAMKL3 it was 0%. The “%Inh” value is 4% in the test with DDR1; 35% in the test with DDR2; 0% with DLK; 0% with DMPK2; 1% in the test on DMPK; 0% in the test with DRAK1. Moreover, the “%Inh” value with DRAK2, in the test with DYRK1A, with DYRK1B, in the test on DYRK2, in the test with EGFR and in the test with EIF2AK1 was 0% throughout. In addition, the figures for the “%Inh” value in the test with EPHA1 and in the test with EPHA2 were 0% and 9%, respectively.

Consider `COc1ccc(COc2cc(-n3cnc4ccccc43)sc2C(N)=O)cc1` [GSK1024304], for which the “%Inh” value with DAPK1 came out at 3%; in the test on DAPK2 it was 10%; with DAPK3, 8%; with DCAMKL1 it was 0%; in the test on DCAMKL2, 8%; with DCAMKL3 it was 0%. Moreover, the “%Inh” value with DDR1 is on record as 0%; in the test on DDR2 it was 0%; in the test on DLK, 25%; in the test with DMPK2 it was 7%; with DMPK, 29%; in the test on DRAK1, 16%. The “%Inh” value was determined as 0% in the test on DRAK2; 16% with DYRK1A; 12% in the test with DYRK1B; 12% in the test with DYRK2; 4% in the test with EGFR; 0% in the test on EIF2AK1. Besides, the “%Inh” value in the test with EPHA1 and in the test on EPHA2 was 0% throughout.

For the compound `COCCNC(=O)c1ccc(-c2cc(C(=O)NC3CC3)cc(F)c2C)cc1` [GW868318], the “%Inh” value in the test on DAPK1 is on record as 10%; in the test on DAPK2, 0%; in the test on DAPK3, 28%; in the test with DCAMKL1 it was 12%; with DCAMKL2, 19%; with DCAMKL3, 13%. In addition, the “%Inh” value in the test on DDR1 stood at 21%; in the test with DDR2 it was 21%; in the test on DLK, 6%; in the test on DMPK2 it was 0%; in the test on DMPK, 20%; in the test on DRAK1 it was 13%. The “%Inh” value with DRAK2 is listed as 0%; with DYRK1A it was 9%; with DYRK1B, 21%; in the test with DYRK2, 28%; with EGFR it was 21%; with EIF2AK1 it was 22%. Also, the “%Inh” value worked out at 29% in the test on EPHA1 and 7% in the test on EPHA2.

Turning to `CCc1nc(-c2cccc(C)c2)c(-c2ccnc(NCc3ccccc3)c2)s1`, the “%Inh” value stood at 2% with DAPK1; 10% in the test on DAPK2; 0% in the test on DAPK3; 10% with DCAMKL1; 8% with DCAMKL2; 0% in the test with DCAMKL3. Also, the “%Inh” value with DDR1 was 14%; with DDR2 it was 18%; in the test with DLK, 0%; in the test on DMPK2, 5%; with DMPK it was 0%; in the test on DRAK1, 2%. Further, the “%Inh” value in the test with DRAK2 was found to be 16%; in the test on DYRK1A, 0%; in the test on DYRK1B, 23%; in the test on DYRK2 it was 2%; in the test with EGFR it was 0%; with EIF2AK1, 0%. Moreover, the “%Inh” value in the test on EPHA1 is recorded as 0%; in the test with EPHA2, 1%.

Consider `COc1cc(Nc2nccc(N3CCC(NC(=O)c4cccc(NC(C)=O)c4)C3)n2)cc(OC)c1OC` (centres unmarked) [GSK1379754], for which the “%Inh” value came out at 0% in the test on DAPK1; 8% with DAPK2; 19% in the test on DAPK3; 8% in the test with DCAMKL1; 21% in the test on DCAMKL2; 0% in the test on DCAMKL3. Further, the “%Inh” value was found to be 0% with DDR1; 4% in the test with DDR2; 62% in the test with DLK; 0% with DMPK2; 0% in the test on DMPK; 32% in the test on DRAK1. For the same compound, the “%Inh” value with DRAK2 was 29%; in the test with DYRK1A, 17%; in the test with DYRK1B it was 28%; in the test with DYRK2, 28%; in the test on EGFR, 0%; in the test on EIF2AK1, 0%. Moreover, the “%Inh” value is on record as 11% in the test on EPHA1 and 0% in the test with EPHA2.

For `O=c1cc(N2CCOCC2)nc2n(Cc3cccc4ccccc34)ccn12` [GSK2333389], the “%Inh” value is 0% with DAPK1; 0% with DAPK2; 0% with DAPK3; 0% with DCAMKL1; 0% with DCAMKL2; 2% with DCAMKL3. The “%Inh” value in the test with DDR1 is recorded as 14%; in the test with DDR2 it was 0%; in the test with DLK it was 0%; with DMPK2, 0%; in the test with DMPK, 0%; in the test with DRAK1 it was 0%. Besides, the “%Inh” value is given as 0% in the test on DRAK2; 20% in the test with DYRK1A; 7% in the test with DYRK1B; 21% with DYRK2; 0% with EGFR; 0% in the test with EIF2AK1. For the same compound, the “%Inh” value in the test on EPHA1 is 8%; in the test with EPHA2 it was 0%.

For the compound `CC(C)(CN)c1nc(-c2ccc(Cl)c(O)c2)c(-c2ccncc2)[nH]1.O=C(O)C(F)(F)F` [SB-477794], the “%Inh” value in the test on DAPK1 (1 µM) is 11% and 19%; with DAPK2 (1 µM), 0% and 5%; in the test with DAPK3 (1 µM), 33% and 17%; in the test with DCAMKL1 (1 µM) it was 7% and 3%; in the test on DCAMKL2, 0%; in the test with DCAMKL3 (1 µM), 29% and 36%. For the same compound, the “%Inh” value with DDR1 (1 µM) was 94.5% and 90.8%; with DDR2 (1 µM), 80% and 78%; with DLK (1 µM), 37% and 42%; with DMPK2 (1 µM), 90.8% and 88%; in the test with DMPK (1 µM), 0% and 98.6%; in the test on DRAK1 (1 µM) it was 0% and 5%. For the same compound, the “%Inh” value in the test on DRAK2 was 0%; with DYRK1A, 0%; with DYRK1B (1 µM) it was 0% and 5%; with DYRK2 (1 µM) it was 0% and 5%; in the test on EGFR (1 µM), 70% and 47%; in the test with EIF2AK1, 0%. The “%Inh” value was 97.1% and 95.8% in the test with EPHA1 (1 µM); 26% and 33% with EPHA2 (1 µM).

Take `CCCCCc1nc2c(N)ncnc2n1CCCCC` [SKF-97255]: the “%Inh” value was determined as 0% in the test on DAPK1; 0% with DAPK2; 0% in the test with DAPK3; 23% in the test on DCAMKL1; 0% in the test with DCAMKL2; 5% in the test on DCAMKL3. The “%Inh” value in the test with DDR1 is 0%; with DDR2, 21%; with DLK, 0%; with DMPK2, 0%; with DMPK, 0%; with DRAK1 it was 0%. Further, the “%Inh” value with DRAK2 turned out to be 11%; in the test on DYRK1A, 0%; in the test with DYRK1B it was 0%; in the test with DYRK2 it was 27%; with EGFR, 0%; in the test on EIF2AK1, 0%. For the same compound, the “%Inh” value in the test with EPHA1 and in the test with EPHA2 was 0% in each case.

Consider `O=C1NC(=O)C(N2CCc3ccccc32)=C1c1cccc(Cl)c1` [SB-408010], for which the “%Inh” value in the test with DAPK1 worked out at 5%; in the test with DAPK2, 0%; in the test with DAPK3, 0%; in the test with DCAMKL1 it was 0%; in the test on DCAMKL2, 21%; with DCAMKL3, 21%. Moreover, the “%Inh” value with DDR1 was 0%; with DDR2, 0%; in the test with DLK it was 0%; with DMPK2 it was 0%; in the test with DMPK, 7%; in the test with DRAK1 it was 0%. In addition, the “%Inh” value in the test on DRAK2 was 0%; in the test on DYRK1A, 0%; in the test on DYRK1B, 0%; in the test on DYRK2, 7%; with EGFR it was 0%; with EIF2AK1 it was 5%. Further, the results for the “%Inh” value in the test with EPHA1 and with EPHA2 were 3% and 15%, respectively.

`Cl.Oc1cccc(Nc2ccnc3cc(-c4ccncc4)ccc23)c1` [GW494601]: the “%Inh” value in the test with DAPK1 stood at 5%; with DAPK2, 3%; with DAPK3 it was 15%; with DCAMKL1, 4%; in the test on DCAMKL2, 0%; in the test on DCAMKL3, 8%. The “%Inh” value in the test on DDR1 is 68%; in the test on DDR2, 82%; in the test with DLK, 54%; with DMPK2, 0%; in the test with DMPK, 0%; in the test on DRAK1, 11%. The “%Inh” value is 0% with DRAK2; 25% with DYRK1A; 7% in the test on DYRK1B; 43% with DYRK2; 76% in the test with EGFR; 0% with EIF2AK1. Moreover, the “%Inh” value amounted to 98.8% with EPHA1 and 84% with EPHA2.
